Screening data as filed in PubChem BioAssay.
Compounds with a hit are over-represented: about 2% of the library has one in this group of screens.
GALR2 blocker – blocks the human galanin receptor 2 | O43603 | GALR2-expressing cells, antagonist mode | inhibition, % at 4 µM | 140,000 tested, 0.39% active; in the data active means inhibition above about 27%;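 further: cells stimulated with galanin 1-16 at roughly its EC80; 0% = agonist challenge control and 100% = basal control without agonist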
Target sequence (O43603 whole entry, looked up): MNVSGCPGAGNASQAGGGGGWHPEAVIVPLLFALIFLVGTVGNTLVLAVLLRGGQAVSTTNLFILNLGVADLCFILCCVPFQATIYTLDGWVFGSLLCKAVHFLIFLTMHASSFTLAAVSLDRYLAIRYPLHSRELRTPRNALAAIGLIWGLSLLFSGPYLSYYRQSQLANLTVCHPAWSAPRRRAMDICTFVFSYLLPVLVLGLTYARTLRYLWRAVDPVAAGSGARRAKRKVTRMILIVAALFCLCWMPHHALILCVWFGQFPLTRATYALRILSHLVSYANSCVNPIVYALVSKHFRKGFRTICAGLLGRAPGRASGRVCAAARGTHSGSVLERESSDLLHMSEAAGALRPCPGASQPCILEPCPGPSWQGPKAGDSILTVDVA
S1P2 agonist – activates the human S1P2 receptor | O95136 | S1P2-expressing cell line, agonist reporter read-out | activation, % at 4.5 µM | 97,000 tested, 0.46% active | AID 729; in the data active means activation above about 16%;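 further: 0% = vehicle low control and 100% = maximal reference agonist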
GALR2 agonist – activates the human galanin receptor 2; O43603; GALR2-expressing cells, agonist activation read-out; activation, % (concentration not given with the values); 140,000 tested, 0.48% active; in the data active means activation above about 5%, passing the limit was not always enough;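 further: 0% = vehicle buffer wells and 100% = reference agonist at full effect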
S1P2 antag – S1P2 (human) receptor antagonism | O95136 | 97,000 tested, 0.21% active | inhibition, % at 5 µM | cell-based S1P2 antagonist assay, inhibition at 5 uM | AID 736; in the data active means inhibition above about 45%;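 further: CRE beta-lactamase reporter cells expressing human S1P2 stimulated with S1P; 0% = agonist at EC80 alone and 100% = agonist plus reference antagonist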
PLAP activator – activators of human placental alkaline phosphatase. purified PLAP enzyme, luminescent substrate read-out; active compounds read high. activation fold at 20 µM. 96,000 tested, 1.2% active. AID 696; in the data active means activation fold above about 2
* marks the source's active call; other numbers are inactive results; · = not tested or not shown.

SMILES	GALR2 blocker	S1P2 agonist	GALR2 agonist	S1P2 antag	PLAP activator
CC(C)N=C(NS(=O)(=O)c1ccccc1)C(Cl)(Cl)Cl	19	·	-1	·	·
COc1ccc(OC)c(Nc2nc(-c3sc(NC(=O)C(C)(C)C)nc3C)cs2)c1	-4	-8	1	18	1.1
Cc1ccc(N(CC(O)Cn2nc(C)cc2C)S(=O)(=O)c2ccc3ccccc3c2)cc1 (configuration not stated)	-2	·	0	·	·
C=CCn1c(=O)c(C#N)cc2c(=O)n3ccccc3nc21	-31	60*	21*	-59	1
O=C(NCCN1CCN(c2ccccc2F)CC1)C1CC(=O)N(C2CCCC2)C1 (configuration not stated)	-13	21*	-1	11	1.2
Cc1c(O)ccc(-c2[nH]ncc2-c2nc3ccccc3s2)c1O	-6	-4	-2	-2	2.2*
Cc1c(Cc2ccccc2)c(=O)oc2c(CN(C)C)c(O)c(Cl)cc12	3	·	8.3*	·	·
CC(=O)Oc1ccc2c(C)cc(=O)oc2c1	3	-2	2	-14	0.8
Clc1ccc2nc(CN3CCCc4ccccc43)cn2c1	1	-1	-1	14	1.6
CC(=O)Oc1ccc(N2C(=O)C3C4C=CC(CO)(O4)C3C2=O)cc1 (configuration not stated)	17	0	-1	-4	1.3
COc1ccc(C(=O)Nc2nnc(-c3ccccc3)o2)cc1OC	1	-11	0	16	2.1*
Cc1cc(F)ccc1S(=O)(=O)Nc1ccccc1C(=O)Nc1ncn[nH]1	3	·	-1	·	2.9*
CCn1c(-c2cc3ccccc3cc2O)n[nH]c1=S	-2	-3	-1	15	2.9*
Clc1ccc(-c2ccc(/C=N/Nc3cc(N4CCOCC4)nc(N4CCOCC4)n3)o2)cc1	-10	54*	30*	-69	·
C=CCc1c(C)nc(C)nc1N/N=C/c1ccccc1O	17	-4	-2	-27	2.5*
CCCCCCCCCn1c2c(c(=N)c3c1CCC3)CCC2	22	-4	-1	79*	·
Cc1cc(-n2[nH]c(C)c(C)c2=O)nc(-c2ccccc2O)n1	23	·	-2	·	2.5*
COc1ccc(S(=O)(=O)Nc2cc3c(C(C)=O)c(C)oc3c3ccccc23)cc1	-4	3	0	-10	2*
Cc1cccc2nc(CSc3nc4[nH]ncc4c(=O)n3-c3ccccc3Cl)cc(=O)n12	13	·	2	·	·
Cc1ccc(CNC(=O)Cn2c([N+](=O)[O-])cnc2C)cc1	0	-6	-2	8	1.1
CCOc1cc(CNc2ccc3c(c2)CCC3)ccc1OC	-7	-1	-1	-23	1.1
CC(C)Cn1c(N)c(C(=O)CSc2ccc3c(c2)OCCO3)c(=O)n(C)c1=O	11	-3	-2	54*	0.8
Cc1nc2sc(C(c3cccc(F)c3)N3CCOCC3)c(O)n2n1 (configuration not stated)	3	-3	-1	-5	0.9
COC(=O)C1=C(C)NC(C)=C(C(=O)OC)C1c1cn(-c2ccccc2)nc1-c1ccco1	11	-2	0	4	1.3
CC(=O)Nc1ccc(NC(=O)CSC2=NCCS2)cc1	-1	-9	-1	18	1.3
SMILES	GALR2 blocker	S1P2 agonist	GALR2 agonist	S1P2 antag	PLAP activator
Cc1cccc(NC(c2ccc(O)cc2)c2ccc3ccc(C)nc3c2O)n1 (configuration not stated)	5	0	0	21	2.8*
CCOc1ccc2c(c1)-c1c(ssc1=S)C(C)(C)N2C(=O)c1ccco1	-3	·	-1	·	·
CCOCCCn1c(SCC(=O)/C(C#N)=C(\C)N)nc2ccccc2c1=O	-2	·	-1	·	·
C=CCc1ccccc1OCC(=O)N/N=C/c1ccc(OC(C)=O)cc1OC(C)=O	-4	·	-1	·	·
COc1ccc(COc2cc(-c3cccc(OC)c3)nc3ccc(NC(=O)c4ccc(C)cc4)cc23)cc1	13	·	-2	·	·
CCn1c(CSc2nc3ccccc3[nH]2)n[nH]c1=S	-9	-10	-1	6	2.2*
O=C(CSCCO)Nc1cccc2ccccc12	12	-3	-2	-6	1
COC(=O)c1cn[nH]c1NC(=S)Nc1ccccc1C	-3	57*	0	-1	·
NC(=O)c1nn(-c2ccccc2)nc1NC(=O)Cn1nnc(-c2ccccc2)n1	-2	·	5.2*	·	·
